Screening data (PubChem BioAssay)
ATG4B inhibitor = ATG4B protease inhibitors, primary screen, biochemical, fluorescence, uHTS | inhibition, % at 8.33 µM | AID 504462, 2011 | ATG4B cleavage of LC3-PLA2, NBD-HPC fluorescence, 1 h | actives 0.51% (n = 340,000); in the data active = inhibition above about 40%
MEKK2wt PB1 HTS = modulators of MEK5 binding to wildtype MEKK2, primary screen, biochemical, multiplex bead flow cytometry, Alexa488-MEK5 | Mitogen-activated protein kinase kinase kinase 2 (Homo sapiens), Q9Y2U5 | Alexa488-MEK5 binding to MEKK2 WT; actives lie on both sides | binding response (% of control), % at 10 µM | actives 1.1% (n = 290,000); in the data active = binding response below about 67% or above about 130%
UBC13 polyUb = UBC13 polyubiquitin chain formation inhibitors, primary screen, biochemical, TR-FRET, uHTS; Ubiquitin-conjugating enzyme E2 N (Homo sapiens), P61088; AID 485273, 2010; actives 0.47% (n = 330,000); inhibition, % at 20 µM; in the data active = inhibition above about 45%, passing the limit was not always enough
Target sequence (P61088 whole entry, looked up): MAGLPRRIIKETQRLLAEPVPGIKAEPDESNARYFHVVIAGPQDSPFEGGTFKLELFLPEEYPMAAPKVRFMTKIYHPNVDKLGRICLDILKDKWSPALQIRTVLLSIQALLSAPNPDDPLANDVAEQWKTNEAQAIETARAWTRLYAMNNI
MEKK3 PB1 HTS = modulators of MEKK3-MEK5 PB1 binding, primary screen, biochemical, wildtype MEKK3, multiplex bead flow cytometry, Alexa488-MEK5 | Mitogen-activated protein kinase kinase kinase 3 (Homo sapiens), Q99759 | bead-based flow cytometry, Alexa488-MEK5 binding to MEKK3; actives lie on both sides; 0 = blocked by unlabeled MEK5, 100 = vehicle | binding response (% of control), % at 10 µM | actives 1.4% (n = 290,000) | AID 1529, 2009;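 active = binding response more than 3 SD above or below the average of its plate-row segment, actives on both sides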;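 also: Alexa488 bead fluorescence after subtracting the streptavidin-only scavenger bead signal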
Target sequence (Q99759 whole entry, looked up): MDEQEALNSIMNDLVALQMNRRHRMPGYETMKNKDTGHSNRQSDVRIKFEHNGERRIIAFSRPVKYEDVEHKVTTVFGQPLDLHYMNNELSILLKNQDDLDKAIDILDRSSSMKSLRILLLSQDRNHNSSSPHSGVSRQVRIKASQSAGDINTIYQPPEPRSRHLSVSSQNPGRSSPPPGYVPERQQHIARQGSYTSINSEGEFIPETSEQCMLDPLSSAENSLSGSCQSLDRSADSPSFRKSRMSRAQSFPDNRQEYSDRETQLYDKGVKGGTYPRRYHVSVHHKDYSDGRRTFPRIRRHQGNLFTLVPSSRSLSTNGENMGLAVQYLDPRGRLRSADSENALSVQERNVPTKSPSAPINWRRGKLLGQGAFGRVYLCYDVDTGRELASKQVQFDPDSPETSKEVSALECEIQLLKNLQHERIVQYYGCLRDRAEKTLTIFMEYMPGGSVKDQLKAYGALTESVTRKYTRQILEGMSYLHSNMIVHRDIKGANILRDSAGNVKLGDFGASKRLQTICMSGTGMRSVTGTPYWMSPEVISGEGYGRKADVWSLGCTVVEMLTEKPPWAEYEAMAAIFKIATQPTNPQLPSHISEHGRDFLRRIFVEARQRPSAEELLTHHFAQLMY
MEKK2mut PB1 HTS = MEK5 binding signal on mutant MEKK2 PB1, primary screen, biochemical, multiplex bead flow cytometry, Alexa488-MEK5; Alexa488-MEK5 binding to MEKK2 mutant; percent response, % at 10 µM; actives 0.35% (n = 290,000); AID 1530, 2009; in the data active = percent response above about 24%, passing the limit was not always enough
PREPL inhibitor = PREPL enzyme inhibitors, primary screen, biochemical, fluorescence polarization. actives 0.68% (n = 320,000). Prolyl endopeptidase-like (Homo sapiens), Q4J6C6. recombinant PREPL, fluorescence polarization activity-based probe. inhibition, % at 5.96 µM; in the data active = inhibition above about 43%;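 also: 0% = enzyme with DMSO and 100% = wells lacking enzyme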
MEKK2wt confirm = modulators of MEK5 binding to wildtype MEKK2, confirmation, biochemical, single concentration, multiplex bead flow cytometry. actives 2.4% (n = 5,900). AID 1892, 2009. Alexa488-MEK5 binding to MEKK2 WT; actives lie on both sides. binding response (% of control), % at 10 µM. shares compounds with MEKK3 PB1 HTS; in the data active = binding response below about 16% or above about 210%; inactive = in between
MEKK2mut-MEK5 = mutant MEKK2 PB1-MEK5 binding signal retest – biochemical, single concentration, multiplex bead flow cytometry, confirmation | shares compounds with MEKK3 PB1 HTS | Alexa488-MEK5 binding to MEKK2 mutant | percent response, % at 10 µM | actives 2% (n = 5,900) | AID 1893, 2009; in the data active = percent response mostly above about 71%, no sharp cut-off; inactive = mostly below about 38%;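 also: higher means compound restores mutant binding toward wildtype level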
MEKK3-MEK5 inh = MEKK3 wild-type PB1 binding to MEK5, inhibitors, confirmation, biochemical, bead multiplex flow cytometry, single concentration, wildtype. Alexa488-MEK5 binding to MEKK3; active compounds read low. shares compounds with MEKK3 PB1 HTS. actives 1.8% (n = 5,900). binding response (% of control), % at 10 µM;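 active = binding response below 72% of control, or above a set upper limit, though filed actives all read lower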;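 also: 100% = DMSO only wells and 0% = binding blocked by excess unlabeled MEK5; lower values mean stronger disruption of MEK5 binding to MEKK3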
Starred values were filed as active, the others as inactive; nt = no result shown; ! = not confirmed by another sample; [ ] = remark or other dose. Hits are enriched below; roughly 3.1% of the tested compounds scored in any of these assays.

SMILES | ATG4B inhibitor | MEKK2wt PB1 HTS | UBC13 polyUb | MEKK3 PB1 HTS | MEKK2mut PB1 HTS | PREPL inhibitor | MEKK2wt confirm | MEKK2mut-MEK5 | MEKK3-MEK5 inh
O=C1NC(=O)C(=Cc2coc3ccccc3c2=O)C(=O)N1 | -3.1 | 282.0* | -0.7 | 121.0 | 184.0* | 0.2 | 99.0 | -2.0 | 103.0
O=C(CF)N(O)c1ccc(C=Cc2ccccc2)cc1 | -5.8 | nt | nt | nt | nt | nt | nt | nt | nt
CCN1CCOC(c2ccccc2)C1 (stereo unspecified) | 2.8 | nt | nt | nt | nt | nt | nt | nt | nt
CC(C)(C)n1cc(C(=O)c2ccc3ccccc3c2O)cn1 | -1.9 | 100.0 | 5.6 | 129.0* | -2.0 | 16.4 | 103.0 | -1.0 | 100.0
CCC(N)Cc1c[nH]c2ccccc12 (stereo unspecified) | 2.0 | 74.0 | -5.0 | 64.0*[inhibitor] | -7.0 | nt | 103.0 | 2.0 | 100.0
COC(=O)[C@@H]1C[C@H]1[C@@H](NP(=O)(c1ccccc1)c1ccccc1)c1ccccc1 | -1.9 | 96.0 | 2.8 | 99.0 | -3.0 | 11.3 | nt | nt | nt
N#CC(C#N)=C(N)c1cccnc1 | 0.5 | 57.0 | -7.1 | 46.0*[inhibitor] | -45.0 | 8.7 | 98.0 | -6.0 | 97.0
O=C(c1cc(F)ccc1F)C1CCCN(Cc2ccc3nonc3c2)C1 (stereo unspecified) | -4.2 | 113.0 | 1.3 | 103.0 | 3.0 | -13.6 | nt | nt | nt
O=[N+]([O-])c1[nH]cnc1Br | 7.4 | nt | nt | nt | nt | nt | nt | nt | nt
Fc1ccc(C(OCCN2CCN(CCCc3ccccc3)CC2)c2ccc(F)cc2)cc1 | 6.9 | 235.0* | 49.4* | 112.0 | 26.0* | -27.4 | 187.0 | 41.0 | 109.0
CC(C)(C)NC(=O)NC(=O)CN1CC=C(c2ccccc2)CC1 | -0.7 | 123.0 | -10.7 | 128.0 | 60.0* | 8.1 | nt | nt | nt
COC(=O)C1=C(c2cc3ccccc3s2)C[C@@H]2CC[C@H]1N2C | -14.6 | nt | 3.6 | nt | nt | -28.4 | nt | nt | nt
CC(C)Sc1nnc([C@@H](N)Cc2ccccc2)o1 | -0.9 | 95.0 | 8.9 | 101.0 | -2.0 | 12.6 | nt | nt | nt
c1ccc(CCCN2CCN(CCOC(c3ccccc3)c3ccccc3)CC2)cc1 | 3.8 | 162.0* | 35.5 | 108.0 | 8.0 | 1.6 | 130.0 | 27.0 | 103.0
CC/C(=N\Nc1cccc2ccccc12)c1c(O)[nH]c(=O)[nH]c1=O | 6.2 | 36.0*[inhibitor] | -22.6 | 97.0 | 3.0 | 17.1 | 89.0 | -14.0 | 95.0
O=c1[nH]c(=O)n(-c2cccc3ccccc23)c(O)c1/C=N/N1CCCCC1c1cccnc1 (stereo unspecified) | -1.3 | 106.0 | 4.9 | 134.0* | 0.0 | 0.5 | 102.0 | -2.0 | 102.0
O=C(C(=O)N1CCOCC1)c1cn(CCCOc2ccccc2)c2ccccc12 | -2.9 | 103.0 | 29.4 | 104.0 | -1.0 | 18.1 | nt | nt | nt
c1ccc(CC(NCc2ccco2)c2ccccc2)cc1 (stereo unspecified) | 5.6 | 112.0 | 8.8 | 129.0* | 0.0 | 9.3 | 103.0 | 6.0 | 103.0
O=C(O)c1ccc2c(c1)C1C(Cl)C(Sc3ccccc3[N+](=O)[O-])CC1C(c1cccc([N+](=O)[O-])c1)N2 (stereo unspecified) | 48.2* | 113.0 | nt | 127.0 | 1.0 | nt | nt | nt | nt
Cn1cccc1/C=C1/C(=O)NC(=S)N(Cc2ccc(F)cc2)C1=O | 33.0 | 56.0*[inhibitor] | -0.8 | 88.0 | -19.0 | 19.9 | 98.0 | 0.0 | 98.0
CCCCCC[N+](=O)[O-] | 1.4 | nt | 4.1 | nt | nt | 1.1 | nt | nt | nt
CP(=O)(O)CN1CCCCC1 | -2.9 | 90.0 | 5.3 | 93.0 | -4.0 | 3.0 | nt | nt | nt
Cc1cc(C=C2C(=O)N(C)C(=S)N(C)C2=O)c(C)n1C1CCCC1 | 0.3 | 55.0*[inhibitor] | -12.8 | 84.0 | -13.0 | -7.7 | 98.0 | -1.0 | 101.0
FC(F)(F)c1ccc2c(c1)N(CCCN1CCN(CCCl)CC1)c1ccccc1S2 | -10.9 | 173.0* | 30.5 | 101.0 | 24.0* | 35.1 | 155.0 | 25.0 | 105.0
CC(=NCC1CCCO1)c1c(O)n(C)c(=O)n(C)c1=O (stereo unspecified) | -3.7 | 101.0 | -7.8 | 101.0 | 1.0 | 12.9 | nt | nt | nt
SMILES | ATG4B inhibitor | MEKK2wt PB1 HTS | UBC13 polyUb | MEKK3 PB1 HTS | MEKK2mut PB1 HTS | PREPL inhibitor | MEKK2wt confirm | MEKK2mut-MEK5 | MEKK3-MEK5 inh
CCC(C)NC(=O)c1c(N)n(CC2CCCO2)c2nc3ccccc3nc12 (stereo unspecified) | -34.2 | 86.0 | 13.9 | 82.0*[inhibitor] | -3.0 | 1.5 | 100.0 | -2.0 | 102.0
S=C(N1CCCCCC1)N1CC1 | -1.2 | nt | nt | nt | nt | nt | nt | nt | nt
CC1CCN(CC(=O)c2cccc(C(F)(F)F)c2)CC1 | -3.4 | 104.0 | -3.0 | 102.0 | -1.0 | 18.9 | nt | nt | nt
COc1cc(N2CCOCC2)ccc1/C=C1\C(=O)NC(=O)N(C2CCCCC2)C1=O | -4.2 | 105.0 | -12.6 | 130.0* | -1.0 | 12.6 | 96.0 | -1.0 | 98.0
O=c1[nH]c(=O)n(C2CCCCC2)c(O)c1/C=N/N1CCCCC1c1cccnc1 (stereo unspecified) | -0.1 | 102.0 | 9.7 | 102.0 | 0.0 | 3.3 | nt | nt | nt
CN(C(=O)Oc1ccc([N+](=O)[O-])cc1)c1ccccc1 | 1.0 | 95.0 | -5.8 | 73.0*[inhibitor] | -1.0 | 0.2 | 97.0 | -4.0 | 101.0
COc1cc2c3cc1Oc1cc(ccc1O)C[C@@H]1c4c(cc(OC)c(O)c4Oc4ccc(cc4)C[C@H]3N(C)CC2)CCN1C | -0.7 | 134.0* | 21.7 | 107.0 | 10.0 | 39.6 | 118.0 | 8.0 | 97.0
CC[C@@H]1C=CC=CC[C@H](C)[C@@H](O)[C@@H](C)C(=O)[C@H](C)[C@@H](O)[C@H](C)C(=O)[C@H](C)[C@@H](O)[C@H](C)C=CC(=O)O[C@H]2[C@@H](C)[C@@H](CC1)O[C@@]1(CC[C@@H](C)[C@@H](C[C@H](C)O)O1)[C@@H]2C | nt | 106.0 | 58.9* | 103.0 | 2.0 | 7.5 | nt | nt | nt
CC(=O)c1cc(C(C)=O)c(C)[n+](C)c1C | 4.3 | 87.0 | -5.4 | 87.0 | -18.0 | 2.8 | nt | nt | nt
